# Measurements from PubChem BioAssay AID1159580 (chemical genetic matrix, 2015).
# “And” between values parts separate entries of the source, which are not always exact repeats. Identical values can stand only once. Hit rate of the full screen: of about 5,500 compounds, about 2,000 (36%) were called active. Inconclusive results (about 18%) are left out. Some of the results follow. Values without a mark were called inactive. No stated cut-off is given here; in the data, active means normalized growth mostly below about 0.91 (no sharp cut-off); inconclusive means no clear call, values can overlap the other calls; inactive means mostly above about 0.92.
# Experiment: chemical genetic growth profiling, strain panel (AID 1159580);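 further: tested at 20 µM; growth read once vehicle control cultures reached saturation at 30 °C; 1 = growth at the plate median or of vehicle wells; lower values mean less growth of the strain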
# Details: growth OD
# [1] = S. cerevisiae deletion strains, locus YAL013W, strain DEP1, active compounds read low
# [2] = S. cerevisiae deletion strains, locus YBR229C, strain ROT2, active compounds read low
# [3] = S. cerevisiae deletion strains, locus YDL101C, strain DUN1, active compounds read low
# [4] = S. cerevisiae deletion strains, locus YDR150W, strain NUM1, active compounds read low
# [5] = S. cerevisiae deletion strains, locus YEL061C, strain CIN8, active compounds read low
# [6] = S. cerevisiae deletion strains, locus YGR078C, strain PAC10, active compounds read low
# [7] = S. cerevisiae deletion strains, locus YHR030C, strain SLT2, active compounds read low
# [8] = S. cerevisiae deletion strains, locus YJR043C, strain POL32, active compounds read low
# [9] = S. cerevisiae deletion strains, locus YJR075W, strain HOC1, active compounds read low
# [10] = S. cerevisiae deletion strains, locus YLR039C, strain RIC1, active compounds read low
# [11] = S. cerevisiae deletion strains, locus YLR262C, strain YPT6, active compounds read low
# [12] = S. cerevisiae deletion strains, locus YMR263W, strain SAP30, active compounds read low
# [13] = S. cerevisiae deletion strains, locus YNL153C, strain GIM3, active compounds read low
# [14] = S. cerevisiae deletion strains, locus YNL322C, strain KRE1, active compounds read low
# [15] = S. cerevisiae deletion strains, locus YPL055C, strain LGE1, active compounds read low
# [16] = S. cerevisiae deletion strains, locus YPL241C, strain CIN2, active compounds read low
# [17] = S. cerevisiae strains, strain wild type, active compounds read low
smiles,measurement,setting,value
O/N=C(/CNC(c1ccccc1)(c1ccccc1)c1ccccc1)c1ccccc1,normalized growth,[1],0.969
same,normalized growth,[2],0.977
same,normalized growth,[3],0.963
same,normalized growth,[4],0.9
same,normalized growth,[5],0.949
same,normalized growth,[6],0.987
same,normalized growth,[7],0.594 (active)
same,normalized growth,"S. cerevisiae deletion strains, locus YHR087W, strain rtc3, active compounds read low",1.01
same,normalized growth,"S. cerevisiae deletion strains, locus YJL187C, strain SWE1, active compounds read low",0.97
same,normalized growth,[8],0.988
same,normalized growth,[9],1.02
same,normalized growth,[10],1.01
same,normalized growth,"S. cerevisiae deletion strains, locus YLR058C, strain SHM2 (second series), active compounds read low",0.975
same,normalized growth,"S. cerevisiae deletion strains, locus YLR085C, strain ARP6, active compounds read low",0.819
same,normalized growth,[11],1.02
same,normalized growth,"S. cerevisiae deletion strains, locus YML094W, strain GIM5, active compounds read low",0.969
same,normalized growth,"S. cerevisiae deletion strains, locus YMR219W, strain ESC1, active compounds read low",0.968
same,normalized growth,[12],0.999
same,normalized growth,[13],1.03
same,normalized growth,"S. cerevisiae deletion strains, locus YNL298W, strain CLA4 (second series), active compounds read low",1
same,normalized growth,[14],0.985
same,normalized growth,"S. cerevisiae deletion strains, locus YNR030W, strain Alg12, active compounds read low",0.976
same,normalized growth,[15],0.998
same,normalized growth,[16],0.964
same,normalized growth,"S. cerevisiae deletion strains, locus YPR135W, strain CTF4, active compounds read low",0.758
same,normalized growth,[17],0.969
NCCCCNCCCN,normalized growth,[1],1.01 and 0.954
same,normalized growth,"S. cerevisiae deletion strains, locus YAL040C, strain CLN3, active compounds read low",0.977
same,normalized growth,"S. cerevisiae deletion strains, locus YBR021W, strain FUR4, active compounds read low",1.11
same,normalized growth,[2],0.997
same,normalized growth,"S. cerevisiae deletion strains, locus YCL029C, strain bik1, active compounds read low",0.95
same,normalized growth,"S. cerevisiae deletion strains, locus YCL061C, strain MRC1 (second series), active compounds read low",0.982
same,normalized growth,"S. cerevisiae deletion strains, locus YDL035C, strain GPR1, active compounds read low",1.02
same,normalized growth,"S. cerevisiae deletion strains, locus YDL074C, strain BRE1, active compounds read low",0.98
same,normalized growth,[3],0.981
same,normalized growth,"S. cerevisiae deletion strains, locus YDL134C, strain PPH21, active compounds read low",1.01
same,normalized growth,"S. cerevisiae deletion strains, locus YDL185W, strain tfp1, active compounds read low",0.946
same,normalized growth,"S. cerevisiae deletion strains, locus YDL192W, strain arf1, active compounds read low",0.983
same,normalized growth,"S. cerevisiae deletion strains, locus YDR101C, strain arx1, active compounds read low",0.988
same,normalized growth,[4],0.978 and 1
same,normalized growth,"S. cerevisiae deletion strains, locus YDR162C, strain NBP2, active compounds read low",0.998
same,normalized growth,"S. cerevisiae deletion strains, locus YDR318W, strain mcm21, active compounds read low",0.987
same,normalized growth,"S. cerevisiae deletion strains, locus YDR363W, strain ESC2, active compounds read low",0.971
same,normalized growth,"S. cerevisiae deletion strains, locus YDR388W, active compounds read low",0.996
same,normalized growth,"S. cerevisiae deletion strains, locus YDR502C, strain sam2, active compounds read low",1.01
same,normalized growth,[5],0.995
same,normalized growth,"S. cerevisiae deletion strains, locus YER002W, strain NOP16, active compounds read low",0.991
same,normalized growth,"S. cerevisiae deletion strains, locus YER110C, active compounds read low",0.979
same,normalized growth,"S. cerevisiae deletion strains, locus YER155C, strain BEM2, active compounds read low",1.01
same,normalized growth,"S. cerevisiae deletion strains, locus YER167W, strain BCK2, active compounds read low",1
same,normalized growth,"S. cerevisiae deletion strains, locus YGL078C, strain dbp3, active compounds read low",0.981
same,normalized growth,"S. cerevisiae deletion strains, locus YGL086W, strain mad1, active compounds read low",0.996
same,normalized growth,"S. cerevisiae deletion strains, locus YGL248W, strain PDE1, active compounds read low",1
same,normalized growth,[6],0.972
same,normalized growth,"S. cerevisiae deletion strains, locus YGR135W, strain pre9, active compounds read low",0.999
same,normalized growth,"S. cerevisiae deletion strains, locus YGR229C, strain SMI1, active compounds read low",0.991
same,normalized growth,"S. cerevisiae deletion strains, locus YGR252W, strain gcn5, active compounds read low",1.13
same,normalized growth,[7],0.985 and 0.976
same,normalized growth,"S. cerevisiae deletion strains, locus YHR079C, strain IRE1 (second series), active compounds read low",0.981
same,normalized growth,"S. cerevisiae deletion strains, locus YHR079C, strain IRE1, active compounds read low",0.985
same,normalized growth,"S. cerevisiae deletion strains, locus YHR094C, strain hxt1, active compounds read low",0.972
same,normalized growth,"S. cerevisiae deletion strains, locus YHR129C, strain ARP1, active compounds read low",0.989
same,normalized growth,"S. cerevisiae deletion strains, locus YHR200W, strain rpn10, active compounds read low",0.992
same,normalized growth,"S. cerevisiae deletion strains, locus YIL066C, strain RNR3, active compounds read low",0.99
same,normalized growth,"S. cerevisiae deletion strains, locus YIL073C, strain SPO22, active compounds read low",0.722
same,normalized growth,"S. cerevisiae deletion strains, locus YIR030C, strain dcg1, active compounds read low",0.99
same,normalized growth,"S. cerevisiae deletion strains, locus YJL095W, strain BCK1, active compounds read low",0.977 and 1.02
same,normalized growth,"S. cerevisiae deletion strains, locus YJL134W, strain LCB3, active compounds read low",0.995
same,normalized growth,"S. cerevisiae deletion strains, locus YJL168C, strain set2, active compounds read low",0.991
same,normalized growth,"S. cerevisiae deletion strains, locus YJL187C, strain SWE1 (second series), active compounds read low",0.964
same,normalized growth,[8],1
same,normalized growth,"S. cerevisiae deletion strains, locus YJR066W, strain TOR1, active compounds read low",0.931
same,normalized growth,[9],0.995 and 1
same,normalized growth,"S. cerevisiae deletion strains, locus YKL009W, strain mrt4, active compounds read low",0.991
same,normalized growth,"S. cerevisiae deletion strains, locus YKL068W, active compounds read low",0.977
same,normalized growth,"S. cerevisiae deletion strains, locus YKL085W, strain MDH1 (second series), active compounds read low",0.985
same,normalized growth,"S. cerevisiae deletion strains, locus YKL085W, strain MDH1, active compounds read low",0.985
same,normalized growth,"S. cerevisiae deletion strains, locus YKL190W, strain CNB1, active compounds read low",0.988
same,normalized growth,"S. cerevisiae deletion strains, locus YKR001C, strain vps1, active compounds read low",0.971
same,normalized growth,[10],0.973
same,normalized growth,"S. cerevisiae deletion strains, locus YLR058C, strain SHM2, active compounds read low",0.985
same,normalized growth,"S. cerevisiae deletion strains, locus YLR102C, strain apc9, active compounds read low",0.991
same,normalized growth,"S. cerevisiae deletion strains, locus YLR113W, strain HOG1, active compounds read low",1.05
same,normalized growth,[11],0.96
same,normalized growth,"S. cerevisiae deletion strains, locus YLR268W, strain sec22, active compounds read low",0.928
same,normalized growth,"S. cerevisiae deletion strains, locus YLR330W, strain CHS5, active compounds read low",0.991
same,normalized growth,"S. cerevisiae deletion strains, locus YLR342W, strain FKS1 (second series), active compounds read low",1.04
same,normalized growth,"S. cerevisiae deletion strains, locus YLR371W, strain rom2, active compounds read low",0.979
same,normalized growth,"S. cerevisiae deletion strains, locus YLR418C, strain cdc73, active compounds read low",1.01
same,normalized growth,"S. cerevisiae deletion strains, locus YML016C, strain PPZ1, active compounds read low",0.988
same,normalized growth,"S. cerevisiae deletion strains, locus YML124C, strain tub3, active compounds read low",0.986
same,normalized growth,"S. cerevisiae deletion strains, locus YMR078C, strain ctf18, active compounds read low",0.999
same,normalized growth,"S. cerevisiae deletion strains, locus YMR223W, strain ubp8, active compounds read low",1.03
same,normalized growth,[12],0.978 and 0.977
same,normalized growth,"S. cerevisiae deletion strains, locus YMR307W, strain GAS1, active compounds read low",1.12 and 0.988
same,normalized growth,"S. cerevisiae deletion strains, locus YNL067W, strain RPL9B, active compounds read low",0.972
same,normalized growth,"S. cerevisiae deletion strains, locus YNL128W, strain TEP1, active compounds read low",1.01
same,normalized growth,[13],0.971 and 1.03
same,normalized growth,"S. cerevisiae deletion strains, locus YNL175C, strain NOP13, active compounds read low",1
same,normalized growth,"S. cerevisiae deletion strains, locus YNL183C, strain NPR1, active compounds read low",0.959
same,normalized growth,"S. cerevisiae deletion strains, locus YNL197C, strain WHI3, active compounds read low",0.988
same,normalized growth,"S. cerevisiae deletion strains, locus YNL224C, strain SQS1, active compounds read low",0.98
same,normalized growth,"S. cerevisiae deletion strains, locus YNL233W, strain BNI4, active compounds read low",0.98
same,normalized growth,"S. cerevisiae deletion strains, locus YNL250W, strain rad50, active compounds read low",0.962
same,normalized growth,"S. cerevisiae deletion strains, locus YNL271C, strain bni1, active compounds read low",0.977
same,normalized growth,"S. cerevisiae deletion strains, locus YNL298W, strain CLA4, active compounds read low",0.981
same,normalized growth,"S. cerevisiae deletion strains, locus YNL307C, strain MCK1, active compounds read low",0.975
same,normalized growth,[14],0.988 and 0.982
same,normalized growth,"S. cerevisiae deletion strains, locus YNR052C, strain pop2, active compounds read low",0.995
same,normalized growth,"S. cerevisiae deletion strains, locus YOL006C, strain TOP1, active compounds read low",0.776
same,normalized growth,"S. cerevisiae deletion strains, locus YOL012C, strain htz1",0.74
same,normalized growth,"S. cerevisiae deletion strains, locus YOL147C, strain pex11, active compounds read low",0.982
same,normalized growth,"S. cerevisiae deletion strains, locus YOR061W, strain CKA2, active compounds read low",0.996
same,normalized growth,"S. cerevisiae deletion strains, locus YOR069W, strain VPS5, active compounds read low",0.996
same,normalized growth,"S. cerevisiae deletion strains, locus YOR083W, strain WHI5 (second series), active compounds read low",0.915
same,normalized growth,"S. cerevisiae deletion strains, locus YOR136W, strain idh2, active compounds read low",0.996
same,normalized growth,"S. cerevisiae deletion strains, locus YOR144C, strain elg1, active compounds read low",0.996
same,normalized growth,"S. cerevisiae deletion strains, locus YOR184W, strain ser1, active compounds read low",0.953
same,normalized growth,"S. cerevisiae deletion strains, locus YOR231W, strain MKK1, active compounds read low",0.989
same,normalized growth,"S. cerevisiae deletion strains, locus YOR316C, strain cot1, active compounds read low",0.979
same,normalized growth,[15],1.03
same,normalized growth,[16],0.997
same,normalized growth,"S. cerevisiae deletion strains, locus YPL256C, strain CLN2, active compounds read low",0.974
same,normalized growth,"S. cerevisiae deletion strains, locus YPR119W, strain clb2, active compounds read low",0.979
same,normalized growth,"S. cerevisiae deletion strains, locus YPR141C, strain kar3, active compounds read low",0.991
same,normalized growth,"S. cerevisiae deletion strains, locus YPR163C, strain tif3, active compounds read low",0.984
same,normalized growth,"S. cerevisiae deletion strains, locus YPR167C, strain met16, active compounds read low",0.982
same,normalized growth,"S. cerevisiae deletion strains, strain wtn01, active compounds read low",0.993
same,normalized growth,[17],1.01
